Assay [1] relates to Wnt5a (protein binding on small-molecule microarray). Description: small molecules binding Wnt5a protein – biophysical, small-molecule microarray, 635/667 nm fluorescence, primary screen (AID 1142).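 Also: fluorescence read at 667 nm with signal to noise per printed feature.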 The note with it: 635 nm fluorescence, higher = more signal.
Assay [2] can be described thus: ATP-based viability of Huh7 replicon cells – cell-based, CellTiter-Glo luminescence, basal, 48 h, cytotoxicity control for HCV replication inhibitor project, primary screen (AID 1143).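 Also: Huh7 hepatoma cells carrying a hepatitis C replication reporter with no stimulus; test concentration not given here.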 The note with it: higher = more signal, called active from +8 up or from −8 down. (A replicon is a self-replicating genome or part of one, used to study replication in cells.)
Assay [3] can be described thus: Pseudomonas biofilm growth suppression – PAO1 strain, BacTiter-Glo luminescence, LB-PBS, primary screen (AID 1144). To be noted: P. aeruginosa PAO1 biofilm, 12 h, higher = more signal.
Assay [4] can be described thus: basal CRE-LacZ reporter activity in PC12 – cell-based, unstimulated, primary screen (AID 1145). The note with it: no forskolin, luminescence, 4.5 h, higher = more signal, called active from +8 up or from −8 down.
A short description of assay [5]: forskolin-driven CRE-LacZ activity in PC12 – cell-based, CRE-LacZ reporter, forskolin-stimulated, primary screen (AID 1146).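 Also: PC12 cells with 6xCRE LacZ reporter stimulated by forskolin 10 µM; beta-galactosidase reporter signal reflecting CREB driven transcription.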 The note with it: luminescence, 4.5 h, higher = more signal, called active from +8 up or from −8 down.
Assay [6] addresses Streptavidin (Streptomyces avidinii) (UniProt P22629). Kind of assay: compounds binding control protein streptavidin – biophysical, small-molecule microarray, 635/667 nm fluorescence, artefact control for SMM compound annotation, primary screen (AID 1147).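 Also: signal reflects streptavidin binding to arrayed compounds as a control protein.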 To be noted: higher = more signal.
Assay [7] is described as follows: probe aInhba binding on compound microarray – biochemical, small-molecule microarray, 635/667 nm fluorescence, primary screen (AID 1148).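 Also: score merges 667nm spot fluorescence with signal-to-noise for antibody binding to printed compounds.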 The note with it: higher = more signal.
For assay [8], the target named is Torsin-1A (Homo sapiens) (UniProt O14656). Description: TOR1A wild-type binding on microarray – cell lysate, small-molecule microarray, lysate, 635/667 nm, primary screen (AID 1149). To be noted: COS7 hTOR1A-WT lysate, 635 nm fluorescence, higher = more signal.
The target is the same in assay [9]. Kind of assay: torsin A mutant lysate binding on microarrays – cell lysate, small-molecule microarray, COS7 lysate, 635/667 nm fluorescence, primary screen (AID 1150).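 Also: score pools 667 nm emission and signal to noise measuring lysate protein binding.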 The note with it: COS7 hTOR1A mutant lysate, 635 nm fluorescence, higher = more signal.
Assay [10] relates to Sonic hedgehog protein (Shh). Kind of assay: Sonic hedgehog microarray binding compounds – biochemical, small-molecule microarray, 635/667 nm fluorescence, primary screen (AID 1151).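 Also: Shh protein binding to compounds spotted on small-molecule microarray slides; score combines spot fluorescence intensity with signal-to-noise across triplicate slides.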 The note with it: 635 nm fluorescence, higher = more signal.
Assay [11] is described as follows: optical density shifts of acrAB sulA E. coli – strain DRC41, OD650, 48 h, E. coli filamentation inducer project, primary screen (AID 1152).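 Also: E. coli MC1000 strain DRC41 lacking acrAB efflux pump and sulA.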 To be noted: higher = more signal, called active from +8 up or from −8 down.
Assay [12] is described as follows: probe aLefty1 binding on compound microarray – biochemical, small-molecule microarray, 635/667 nm fluorescence, primary screen (AID 1153).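 Also: score merges spot fluorescence with signal-to-noise ratio from the scanned slide images.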 The note with it: higher = more signal.
Assay [13] in a line: plasmodial surface anion channel blockers, osmotic lysis – cell-based, P. falciparum Indochina, OD700, 1 h, primary screen (AID 1154). The note with it: P. falciparum Indochina infected RBC osmotic lysis, higher = more signal, called active from +8 up or from −8 down.
Assay [14] is described as follows: plasmodial surface anion channel blockers, osmotic lysis – cell-based, P. falciparum Indochina, OD700, 2 h, primary screen (AID 1155).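 Also: lysis reports solute entry through the parasite surface anion channel PSAC.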 To be noted: P. falciparum Indochina infected erythrocytes, higher = more signal, called active from +8 up or from −8 down.
Assay [15] in a line: changes in parasitized red cell lysis, either direction – P. falciparum Indochina, OD700, 3 h, PSAC antagonist project, primary screen (AID 1156). To be noted: P. falciparum-infected erythrocytes, osmotic lysis, higher = more signal, called active from +8 up or from −8 down.
Assay [16] is described as follows: plasmodial surface anion channel blockers, osmotic lysis – cell-based, P. falciparum Indochina, OD700, 18 h, primary screen (AID 1157). The note with it: P. falciparum Indochina infected erythrocytes, osmotic lysis OD700, 18 h; higher = more signal, called active from +8 up or from −8 down.
Assay [17] can be described thus: S6 kinase pathway phospho-S6 level changes – cell-based, A549, cytoblot, luminescence, serum-stimulated, primary screen (AID 1158).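 Also: serum-stimulated A549 lung adenocarcinoma cells; signal is phosphorylated S6 detected by cytoblot immunostaining with HRP secondary.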 To be noted: 5 h, higher = more signal.
Assay [18] concerns the target NADPH oxidase 2 (Homo sapiens) (UniProt P04839). Description: compounds shifting NOX2 Amplex Red fluorescence – cell-based, HEK293-NOX2, PMA-stimulated, NOX inhibitor project, primary screen (AID 1159). Also: test concentration not given here. The note with it: 45 min, higher = more signal, called active from +8 up or from −8 down.
Assay [19] deals with NADPH oxidase 4 (Homo sapiens) (UniProt Q9NPH5). Description: compounds shifting NOX4 Amplex Red fluorescence – cell-based, HEK293-NOX4, tetracycline-induced, NOX inhibitor project, primary screen (AID 1160). The note with it: HEK293-NOX4, Amplex Red H2O2 fluorescence, 45 min; higher = more signal, called active from +8 up or from −8 down.
Assay [20] addresses NADPH oxidase 5 (Homo sapiens) (UniProt Q96PH1). Kind of assay: compounds shifting NOX5 Amplex Red fluorescence – cell-based, HEK293-NOX5, NOX inhibitor project, primary screen (AID 1161). To be noted: HEK293-NOX5, ionomycin, 45 min, higher = more signal.

Active and inactive are the calls of the source. Unless noted, no rule for the calls is given here.

Sequence of NADPH oxidase 2 (Homo sapiens) (P04839 whole entry, looked up): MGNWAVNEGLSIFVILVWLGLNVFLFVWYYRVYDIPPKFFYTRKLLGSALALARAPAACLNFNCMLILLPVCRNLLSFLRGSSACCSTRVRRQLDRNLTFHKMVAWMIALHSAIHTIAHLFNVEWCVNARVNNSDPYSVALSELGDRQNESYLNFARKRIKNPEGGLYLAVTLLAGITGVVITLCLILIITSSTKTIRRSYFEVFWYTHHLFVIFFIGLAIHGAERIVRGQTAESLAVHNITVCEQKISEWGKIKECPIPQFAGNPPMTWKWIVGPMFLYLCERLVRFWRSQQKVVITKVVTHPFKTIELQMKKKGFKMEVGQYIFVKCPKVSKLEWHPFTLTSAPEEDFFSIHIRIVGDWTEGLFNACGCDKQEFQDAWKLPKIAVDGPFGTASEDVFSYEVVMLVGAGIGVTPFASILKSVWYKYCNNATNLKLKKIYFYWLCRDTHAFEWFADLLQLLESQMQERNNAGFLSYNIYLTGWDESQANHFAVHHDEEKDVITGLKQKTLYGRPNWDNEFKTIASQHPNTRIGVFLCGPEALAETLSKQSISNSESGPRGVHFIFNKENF
Sequence of Streptavidin (Streptomyces avidinii) (P22629 whole entry, looked up): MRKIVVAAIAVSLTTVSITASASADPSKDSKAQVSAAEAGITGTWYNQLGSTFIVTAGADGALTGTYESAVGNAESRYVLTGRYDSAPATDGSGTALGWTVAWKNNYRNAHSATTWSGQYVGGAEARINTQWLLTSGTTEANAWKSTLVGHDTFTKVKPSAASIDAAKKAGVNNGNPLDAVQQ
Sequence of Torsin-1A (Homo sapiens) (O14656 whole entry, looked up): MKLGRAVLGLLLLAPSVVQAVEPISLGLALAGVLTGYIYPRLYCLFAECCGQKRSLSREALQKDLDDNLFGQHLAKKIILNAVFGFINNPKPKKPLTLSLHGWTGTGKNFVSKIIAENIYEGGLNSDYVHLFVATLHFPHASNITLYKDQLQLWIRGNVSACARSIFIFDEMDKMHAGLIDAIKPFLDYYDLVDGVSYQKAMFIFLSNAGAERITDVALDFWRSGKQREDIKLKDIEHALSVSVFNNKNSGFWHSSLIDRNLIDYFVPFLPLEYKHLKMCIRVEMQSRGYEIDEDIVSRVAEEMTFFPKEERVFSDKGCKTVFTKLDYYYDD
Sequence of NADPH oxidase 4 (Homo sapiens) (Q9NPH5 whole entry, looked up): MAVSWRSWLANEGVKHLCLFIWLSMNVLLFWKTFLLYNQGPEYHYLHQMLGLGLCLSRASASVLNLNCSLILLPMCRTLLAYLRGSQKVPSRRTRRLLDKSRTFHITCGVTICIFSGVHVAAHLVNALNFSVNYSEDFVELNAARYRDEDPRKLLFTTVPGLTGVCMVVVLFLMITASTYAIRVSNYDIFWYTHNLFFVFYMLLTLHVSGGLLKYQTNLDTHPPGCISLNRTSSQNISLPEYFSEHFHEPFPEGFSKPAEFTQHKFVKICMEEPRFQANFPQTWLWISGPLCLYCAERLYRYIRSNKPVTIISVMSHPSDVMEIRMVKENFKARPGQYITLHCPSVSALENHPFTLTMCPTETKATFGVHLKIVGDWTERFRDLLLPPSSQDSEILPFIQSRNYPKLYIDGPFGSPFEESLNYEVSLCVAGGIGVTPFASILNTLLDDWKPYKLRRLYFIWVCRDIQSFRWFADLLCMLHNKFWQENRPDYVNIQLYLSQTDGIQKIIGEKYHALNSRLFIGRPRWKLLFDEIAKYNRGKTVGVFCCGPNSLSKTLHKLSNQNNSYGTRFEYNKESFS
Sequence of NADPH oxidase 5 (Homo sapiens) (Q96PH1 whole entry, looked up): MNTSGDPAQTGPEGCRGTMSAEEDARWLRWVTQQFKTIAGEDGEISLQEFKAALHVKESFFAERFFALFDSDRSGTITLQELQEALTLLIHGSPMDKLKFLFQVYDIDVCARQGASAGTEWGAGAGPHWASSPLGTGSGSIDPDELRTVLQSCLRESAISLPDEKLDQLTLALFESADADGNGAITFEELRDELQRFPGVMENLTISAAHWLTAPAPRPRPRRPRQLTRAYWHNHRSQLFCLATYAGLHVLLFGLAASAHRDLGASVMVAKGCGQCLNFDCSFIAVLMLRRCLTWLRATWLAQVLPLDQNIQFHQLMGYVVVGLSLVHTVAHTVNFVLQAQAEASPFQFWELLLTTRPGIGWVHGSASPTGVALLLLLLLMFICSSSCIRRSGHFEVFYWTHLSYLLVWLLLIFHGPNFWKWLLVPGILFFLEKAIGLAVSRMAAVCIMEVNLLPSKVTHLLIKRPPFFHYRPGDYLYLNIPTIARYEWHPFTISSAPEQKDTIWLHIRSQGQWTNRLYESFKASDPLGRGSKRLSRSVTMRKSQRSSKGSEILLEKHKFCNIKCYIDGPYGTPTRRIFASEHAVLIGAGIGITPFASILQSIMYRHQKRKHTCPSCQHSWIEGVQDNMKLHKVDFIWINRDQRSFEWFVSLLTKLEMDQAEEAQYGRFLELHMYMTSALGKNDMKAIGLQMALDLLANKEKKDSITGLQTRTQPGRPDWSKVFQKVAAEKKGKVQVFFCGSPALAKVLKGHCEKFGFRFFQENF

Consider `C[C@H]1CC[C@H]2C(=O)O[C@H](CO)CN2[C@@H]1c1ccc(Br)cc1`, for which the composite z-score is 0.0217 in assay [1]; 0.0279 in [6]; -0.202 in assay [7]; 0.345 with Torsin-1A (Homo sapiens) [8]; -0.363 with Torsin-1A (Homo sapiens) [9]; -0.0013 in assay [10]. In assay [12], this molecule returned a composite z-score of 0.0012. The z-score was -0.98 (inactive) in [2]; -1.38 (inactive) in [3]; -0.557 (inactive) in assay [4]; -0.816 (inactive) in assay [5]; -0.0016 (inactive) in assay [11]; 1.51 (inactive) in [13]. The z-score is 0.939 (inactive) in [14]; 0.0454 (inactive) in assay [15]; 0.49 (inactive) in assay [16]; -0.337 in [17]; -0.431 (inactive) in [18]; -0.191 (inactive) in assay [19]. For the same molecule, the z-score in assay [20] was -0.489.
Take `CCCNC(=O)OC[C@H]1O[C@H](CCON=C2C[C@@H](O)[C@@H](O)[C@@H]3[C@@H]4C(=O)N(CC)C(=O)[C@@H]4CC[C@@H]23)C=C[C@@H]1Oc1ccc(OC)cc1`: the composite z-score amounted to 0.0561 in assay [1]; 0.842 in [6]; 0.0256 in assay [7]; 0.509 with Torsin-1A (Homo sapiens) [8]; 0.43 with Torsin-1A (Homo sapiens) [9]; 1.33 in [10]. In [12], this molecule displayed a composite z-score of 0.186. The z-score is -0.402 (inactive) in assay [2]; 1.08 (inactive) in [3]; 0.68 (inactive) in [4]; 0.23 (inactive) in assay [5]; 0.599 (inactive) in assay [11]; 1.69 (inactive) in assay [13]. Also, the z-score in assay [14] was 0.584 (inactive); in assay [15], -0.0328 (inactive); in assay [16], 0.368 (inactive); in assay [17] it was -0.432; in [18] it was -0.708 (inactive); in assay [19] it was 0.471 (inactive). For the same molecule, the z-score in [20] is -0.818.
As for `CC(C)C(=O)N[C@H]1CCCN1C(=O)C=Cc1ccccc1`, the composite z-score in assay [1] amounted to 0.121; in [6], 0.111; in assay [7], 0.0173; with Torsin-1A (Homo sapiens) [8], 0.445; in the assay with Torsin-1A (Homo sapiens) [9], 0.231; in assay [10] it was 0.769. In assay [12], this molecule gave a composite z-score of 0.271. Also, the z-score in [2] was 0.623 (inactive); in [3], 0.186 (inactive); in [4] it was -0.255 (inactive); in assay [5], -0.135 (inactive); in assay [11], -1.05 (inactive); in [13], 1.35 (inactive). For the same molecule, the z-score in [14] was 0.627 (inactive); in assay [15], 0.632 (inactive); in assay [16] it was 0.346 (inactive); in assay [17], -0.53; in assay [18], 0.679 (inactive); in assay [19], 0.913 (inactive). In assay [20], the z-score was -0.732.
Consider `CON=C(C)CCN1CCCc2nc(C)c(C)cc21`, for which the composite z-score in assay [1] is 0.377; in assay [6], 0.286; in [7], -0.0645; with Torsin-1A (Homo sapiens) [8], -0.209; with Torsin-1A (Homo sapiens) [9], 0.23; in assay [10] it was 1.07. The molecule further yielded a composite z-score in assay [12] of -0.0601. The z-score is 0.258 (inactive) in assay [2]; 0.128 (inactive) in assay [3]; 0.345 (inactive) in [4]; -0.0543 (inactive) in [5]; -2.33 (inactive) in assay [11]; 1.03 (inactive) in [13]. For the same molecule, the z-score in assay [14] is 0.498 (inactive); in assay [15], 0.619 (inactive); in assay [16], 0.49 (inactive); in assay [17] it was -0.621; in [18], -1.52 (inactive); in assay [19], -1.06 (inactive). Also, in assay [20], the z-score is -0.493.
With `C[C@H]1C=CCC(=O)OC[C@H](C)C(=O)N2CCC[C@H]2C(=O)OC1`, the composite z-score in [1] was 0.193; in assay [6] it was -0.176; in assay [7] it was -0.182; with Torsin-1A (Homo sapiens) [8], 3.32; with Torsin-1A (Homo sapiens) [9] it was 3.03; in assay [10], 2.35. The same molecule showed a composite z-score in [12] of -0.199. Moreover, the z-score was -0.401 (inactive) in [2]; -0.324 (inactive) in [3]; -0.324 (inactive) in [4]; 0.0267 (inactive) in assay [5]; 0.392 (inactive) in assay [11]; 0.158 (inactive) in [13]. In addition, the z-score in assay [14] was -0.157 (inactive); in assay [15], 0.484 (inactive); in [16] it was 0.0217 (inactive); in assay [17], -0.732; in assay [18], 0.166 (inactive); in [19], 0.515 (inactive). Also, the z-score in [20] is -0.957.
